Only some compounds are listed: those with a hit (about 1.2% of all), similar ones and a draw of the others.
HTT cytoprotect = qHTS Multiplex Assay to Identify Dual Action Probes in a Cell Model of Huntington: Cytoprotection (ATP); PC12 HTT-Q103 induced, cytoprotection, ATP luminescence, 40 h; Potency, µM (doses to about 56.4 µM), for inactives: cytoprotection (ATP increase), actives largely listed as activators; 230,000 compounds, 0.14% hits; also: potency is read from the fitted curve at half-maximal effect; % of control where 0% means no effect; nearly all actives have a fitted effect of over 45% in size
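PC12 cells stably carrying ecdysone-inducible Htt exon 1 (Q103)–GFP were induced with 100 nM tebufenozide (final) alongside library compounds in a dose series. Cytoprotection was scored as retained ATP by ATPlite luminescence.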
PKM2 act = qHTS Assay for Activators of Human Muscle isoform 2 Pyruvate Kinase; AID 1631, 2009; Potency, µM (series often up to 57.5 µM), inactives show at the top dose activation, most hits filed as activators; purified PKM2, Kinase-Glo ATP luminescence, activation; response scale: 0% is enzyme alone, no compound; Pyruvate kinase PKM (Homo sapiens), P14618; 260,000 compounds, 0.34% hits; also: potency is read from the fitted curve at half-maximal effect; % is scaled to controls: 0 for no effect and ±100 for the full control effect; nearly all actives have a fitted effect of over 55% in size
Target sequence (P14618 whole entry, looked up, canonical isoform): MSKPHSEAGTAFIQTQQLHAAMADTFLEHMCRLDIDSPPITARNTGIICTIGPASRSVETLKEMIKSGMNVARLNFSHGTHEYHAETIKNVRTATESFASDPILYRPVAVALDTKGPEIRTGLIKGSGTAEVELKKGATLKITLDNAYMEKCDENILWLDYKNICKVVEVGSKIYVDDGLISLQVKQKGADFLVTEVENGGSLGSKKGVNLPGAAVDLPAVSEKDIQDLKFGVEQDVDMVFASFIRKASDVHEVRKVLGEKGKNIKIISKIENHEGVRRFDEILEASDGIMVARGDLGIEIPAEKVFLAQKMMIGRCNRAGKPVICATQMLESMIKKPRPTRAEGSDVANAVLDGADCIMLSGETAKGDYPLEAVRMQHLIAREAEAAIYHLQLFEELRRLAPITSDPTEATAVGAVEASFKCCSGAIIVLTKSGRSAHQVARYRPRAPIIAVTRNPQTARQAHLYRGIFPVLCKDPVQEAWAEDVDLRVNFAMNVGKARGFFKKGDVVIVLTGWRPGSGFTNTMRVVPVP
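Purified hPK-M2 (>95%) run at intermediate activity with 0.1 mM ADP and 0.5 mM PEP in 50 mM imidazole pH 7.2, KCl, MgCl2; 1 h room temperature. ATP formed read by Kinase-Glo luminescence; normalized to uninhibited and no-enzyme controls.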
GLA spleen mod = qHTS Assay for Inhibitors and Activators of Human alpha-Galactosidase From Spleen Homogenate. AID 2107, 2009. 240,000 compounds, 0.008% hits. human spleen homogenate, 4MU-alpha-Gal fluorescence, 40 min. Potency, µM (series often up to 80 µM), without a hit: at the highest dose activity change, negative = inhibition, actives largely listed as inhibitors;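 also: potency is read from the fitted curve at half-maximal effect; 0% = enzyme with vehicle and -100% = no enzyme basal signal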
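Inhibition or activation of alpha-galactosidase in human spleen homogenate is scored by 4-MU fluorescence after 40 min at 37C, pH 5.0, with 1 mM substrate. AC50s come from concentration-response fitted to the Hill equation.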
GLA inh pH 4.5 = qHTS Assay for Inhibitors of Human alpha-Galactosidase at pH 4.5; AID 1467, 2008; purified enzyme, 4-MU-alpha-Gal fluorescence, pH 4.5; activity change, negative = inhibition, % at 105 µM; 230,000 tested, under 10 active; Alpha-galactosidase A (Homo sapiens), P06280;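 also: 0% = full activity with enzyme and -100% = basal without enzyme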
HTT aggregate = qHTS Multiplex Assay to Identify Dual Action Probes in a Cell Model of Huntington: Aggregate Formation (GFP); PC12 HttQ103-GFP aggregates, Acumen cytometry, 40 h; Potency, µM (doses to about 46.1 µM), inactives show at the highest dose activity change, negative = inhibition, hits mostly inhibitors; 220,000 compounds, 1.1% hits; AID 1688, 2009; also: potency is read from the fitted curve at half-maximal effect; % is scaled to controls: 0 for no effect and ±100 for the full control effect; nearly all actives have a fitted effect of over 60% in size
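Huntingtin Q103 exon 1–GFP aggregates in induced PC12 cells (100 nM tebufenozide) were quantified by cytometry from lysates, with compounds dosed in titration.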
Active calls of the source: *; u = inconclusive; x = no result shown; ! = repeats disagree; [ ] = remark or other dose. Calls follow the shape of the dose curve; as a rule, active = well fitted curve in the direction sought with a large enough effect; inconclusive = small, poorly fitted or top-dose-only effect, or another doubt; inactive = no such curve, though single readings can be large; an effect the other way counts as inactive or inconclusive.

SMILES	HTT cytoprotect	PKM2 act	GLA spleen mod	GLA inh pH 4.5	HTT aggregate
CCCCC#CC1C=CC(OC(C)=O)C(COC(C)=O)O1 (configuration not stated)	u	x	3.0%[17.5 µM]	x	x
COc1ccc(S(=O)(=O)N2CCCN(S(=O)(=O)c3ccc(OC)cc3C)CC2)c(C)c1	10.1%[10 µM]	8.91µM*	-5.1%	-1.3	8.0%
Cc1cc(C)c2nc(SCC(=O)Nc3cc(C)on3)c(C#N)cc2c1	x	1.12µM*	x	x	x
COc1ccccc1N1CCN(CCn2c(=O)c3c(c4ccccc4n3C)n(C)c2=O)CC1	-12.3%	x	7.0%	x	x
CCN(CC)c1ccc(/C=N/NC(=O)c2ccco2)c(O)c1	-79.0%[10 µM]	-8.4%	-5.0%	-7.1	u
Cc1ccc(S(=O)(=O)N2CCCC2)cc1[N+](=O)[O-]	11.8%[10 µM]	6.1%	12.9%	-1.8	6.0%
O=C1CN(C(=O)Cn2ncc(Cl)c(Cl)c2=O)c2ccccc2N1	-159.3%	-0.2%	9.7%	1.5	11.2µM*
COC(=O)c1cc(OC)c(OC)cc1NC(=O)CN1CCCCC1	-0.2%[0.074 µM]	-5.5%	-5.8%	0.2	0.631µM*
COc1cccc(CNC(=O)N2CCN(S(=O)(=O)c3ccc(C)cc3)CC2)c1	x	11.2µM*	x	x	x
Cc1cc(N2C(=O)C=CC2=O)c([N+](=O)[O-])cc1C	-3.9%[10 µM]	5.62µM*	-6.1%	4.3	u
COc1ccc(N=c2cc(-c3ccc(OC)cc3)oc3ccccc23)cc1	-0.7%[10 µM]	-0.7%	-0.1%	3.0	-24.2%
N#CC(c1cccc(Cl)c1)c1ccc2c(C(F)(F)F)cc(C(F)(F)F)nc2n1 (configuration not stated)	-98.0%	-1.6%	0.6%	-0.7	0.891µM*
O=c1c2ccccc2nnn1CSc1nnnn1-c1ccc(O)cc1	-19.9%	14.1µM*	7.7%	3.8	u
CC(=O)N1CCC2(CCN(Cc3nccs3)CC2)CC1	27.5%	x	-4.8%	x	x
COc1ccc(-c2nc3cnc(Nc4cccc(OC)c4)nc3n(C)c2=O)cc1	-36.4%	x	-8.7%	x	x
O=[N+]([O-])c1ccc2ncnc(Nc3ccc4c(c3)OCCO4)c2c1	-62.4%	6.6%	-2.0%	-5.2	14.1µM*
O=C(c1ccc(Br)cc1)N1CCN(Cc2ccccc2)CC1	x	0.8%	x	x	x
Cc1c(C(=O)NCc2ccc3c(c2)OCO3)sc2nc(-c3ccc(F)cc3)cn12	11.1%	4.8%	-4.5%	7.3	0.891µM*
CCCCCCCCCC(=O)O[C@H](CC(=O)O)C[N+](C)(C)C	-36.3%	x	17.2%	1.1	x
Cc1nn(-c2ccccc2)c(N)c1N=Nc1ccc(Cl)cc1	-86.7%[10 µM]	5.5%	-7.9%	-16.9	3.55µM*
O=S(=O)(NC1CCCC1)c1ccc(S(=O)(=O)N2CCc3ccccc32)cc1	27.0%[10 µM]	2.7%	0.2%	-4.9	11.2µM*
CCc1nc(N2CCN(C(=O)c3ccccc3)CC2)c(C#N)c2c1COC(C)(C)C2	5.4%	-0.2%	5.1%	8.5	-27.8%
O=[N+]([O-])c1ccc(O)c2cccnc12	-3.4%	0.6%	-1.6%	-9.8	8.8%
COc1cc(NC(=O)c2ccccc2-c2ccccc2)cc(OC)c1OC	-65.5%	-10.3%	-5.5%	0.3	u
O=C(CN(C1CC1)S(=O)(=O)c1ccc(S(=O)(=O)N2CCCCCC2)cc1)Nc1ccccc1	-1.5%[10 µM]	3.7%	-1.6%	-0.7	13.1%
SMILES	HTT cytoprotect	PKM2 act	GLA spleen mod	GLA inh pH 4.5	HTT aggregate
COC(=O)c1cccc(C23CC4(C2)[C@H](CN(CC2CCCCC2)[C@@H]4c2ccccc2)C3c2ccc(Cl)nc2)c1 (some centres not stated)	-29.6%	0.0%	10.3%	3.4	x
O=C(c1cncc(Br)c1)N1CCc2ccccc2C1	14.4%[10 µM]	0.1%	-1.3%	-3.1	10µM*
O=C(CSc1nnnn1-c1ccc(O)cc1)Nc1cccc(S(=O)(=O)N2CCCC2)c1	4.5%	5.2%	-2.9%	6.2	-6.4%
N=C(N)SCc1nc(-c2ccc(Cl)cc2)no1	-3.5%[10 µM]	x	x	x	x
COc1ccccc1S(=O)(=O)N1CCN(S(=O)(=O)c2ccccc2C#N)CC1	x	2µM*	x	x	x
N#CCc1ccc(NS(=O)(=O)c2cccs2)cc1	-7.9%	17.8µM*	3.1%	-0.5	-2.9%
CC(C)n1c(NCc2ccccc2O)nc2ccccc21	x	4.8%	x	x	x
Cc1cc(C)nc(Sc2ncnc(N)c2[N+](=O)[O-])n1	3.8%[10 µM]	1.4%	1.3%	3.7	10µM*
O=C(CNC(=O)c1ccccc1O)N/N=C/c1cc(Br)ccc1OC(=O)/C=C/c1ccco1	-171.7%	11.1%	-2.9%	-9.8	2.51µM*
O=C(Nc1ccc(O)cc1)c1cc2ccccc2c(=O)s1	-19.7%[10 µM]	-1.5%	1.7%	-12.0	-28.0%[9.22 µM]
S=C(c1ccc(-c2ccc(Br)cc2)o1)N1CCOCC1	-5.2%[10 µM]	12.6µM*	2.4%	-3.1	9.6%[9.22 µM]
COc1ccc(C(=O)N2CCC[C@@]3(CCN(C(=O)Nc4ccccc4)C3)C2)cc1	u	x	11.1%	x	x
COc1ccc(-n2ncc(Cl)c(Cl)c2=O)cc1	x	62.7%	-7.2%	-8.2	3.98µM*
CCOC(=O)c1sc(NC(=O)c2cc(-c3ccccc3C)nc3ccccc23)c(C#N)c1C	34.2%	3.1%	6.6%	-7.1	5.62µM*
CCn1cc(C2=NOC(C(=O)Nc3cccc(C(C)=O)c3)C2)c(C)n1 (configuration not stated)	8.2%[10 µM]	u	3.5%	-2.2	0.794µM*
O=C(CCl)Nc1cc(SCC(O)CO)cc([N+](=O)[O-])c1 (configuration not stated)	-78.1%[10 µM]	8.4%	-4.3%	2.6	2.82µM*
C/C(=C(/CCOC(=O)C(C)C)SS/C(CCOC(=O)C(C)C)=C(\C)N(C=O)Cc1cnc(C)nc1N)N(C=O)Cc1cnc(C)nc1N	-1.6%	x	x	x	10.7%
C=CCC(C)(Nc1ccccc1)C(=O)OCC (configuration not stated)	-12.2%	x	5.0%	1.0	x
Cc1nc2ccccc2n1C(=O)c1ccccc1[N+](=O)[O-]	x	-9.0%	4.4%	2.2	0.141µM*
COC(=O)c1ccc(C(=O)OC)c(NC(=O)CN2CCCCC2)c1	x	-3.0%	-5.5%	2.8	10.7%
COc1ccc2cc3c(N)nn(C(=O)c4ccc(Cl)c([N+](=O)[O-])c4)c3nc2c1	18.8%[10 µM]	-0.6%	0.8%	4.8	2.82µM*
COc1ccc(Cn2c(=O)[nH]c3cc(C(=O)N4CCN(Cc5ccccc5)CC4)ccc3c2=O)cc1	-88.0%	12.6µM*	2.7%	12.1	u
